Test [1] can be described thus: CCTE_Mundy_HCI_Cortical_Synap_Neur_Matur_NeuriteLength: CCTE's Synaptogenesis and Neurite Maturation Assay in rat cortical cells for Neurite Length, Mundy Lab (AID 2284214). The essentials:
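Cultures of rat primary cortical cells received chemical at DIV 7 and were fixed at DIV 12, after glial arrest with AraC at DIV 5. Neurite length was measured by automated imaging of MAP2 immunofluorescence.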

Test [2] is described as follows: CCTE_Mundy_HCI_Cortical_Synap_Neur_Matur_NeuriteSpotCountPerNeuron: CCTE's Synaptogenesis and Neurite Maturation Assay in rat cortical cells for Neurite Spot Count per Neuron Count, Mundy Lab (AID 2284215). An outline of the steps:
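Synapse density is scored as synaptophysin spots along neurites per neuron in fixed rat cortical neurons, measured at DIV 12 after chemical dosing at DIV 7. DMSO is the negative control and activity baseline.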

Test [3] is described as follows: CCTE_Mundy_HCI_Cortical_Synap_Neur_Matur_SynapseCount: CCTE's Synaptogenesis and Neurite Maturation Assay in rat cortical cells for Synapse Count, Mundy Lab (AID 2284218). An outline of the steps:
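Cells were plated, allowed 2 hr to attach, treated with AraC at DIV 5, then exposed to chemicals from DIV 7 until DIV 12. After fixation and MAP2/synaptophysin immunolabelling, synapses per neuron were quantified by automated imaging against DMSO.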

A short description of test [4]: CCTE_Mundy_HCI_hN2_NOG_NeuriteCount: CCTE's Neurite Outgrowth Assay in human hN2 cells for Neurite Count, Mundy Lab (AID 2284219; active = hit-call score of the fitted dose curve at least 0.9, where 1 is the maximum). An outline of the steps: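 In this morphology assay, hNP1-derived neurons received test chemical 2 h post-plating and were fixed two days later in warm paraformaldehyde/sucrose containing Hoechst 33342. Neurites, labelled by rabbit anti-βIII-tubulin (1:800) and Alexa Fluor-488 (1:500), were counted automatically.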

A short description of test [5]: CCTE_Mundy_HCI_hN2_NOG_NeuriteLength: CCTE's Neurite Outgrowth Assay in human hN2 cells for Neurite Length, Mundy Lab (AID 2284220; active = hit-call score of the fitted dose curve at least 0.9, where 1 is the maximum). The essentials: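 Plate hNP1-derived neurons, then add chemical 2 h later as a 1/10 dilution. Stain with anti-βIII-tubulin then Alexa Fluor-488 secondary, and image automatically to measure neurite length.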
Test [6] is described as follows: CCTE_Mundy_HCI_hN2_NOG_NeuronCount: CCTE's Neurite Outgrowth Assay in human hN2 cells for Neuron Count, Mundy Lab (AID 2284221; active = hit-call score of the fitted dose curve at least 0.9, where 1 is the maximum). An outline of the steps: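 Read-out is the number of betaIII-tubulin-positive neurons imaged by automated high-content analysis, with DMSO as negative control.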
The nature of test [7]: CCTE_Mundy_HCI_Cortical_Synap_Neur_Matur_NeuriteCount: CCTE's Synaptogenesis and Neurite Maturation Assay in rat cortical cells for Neurite Count, Mundy Lab (AID 2284222). The essentials:
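In this multiplexed morphology readout, rat primary cortical neurons are fixed at DIV 12 following dosing at DIV 7 and stained for MAP2, synaptophysin and nuclei. High-content image analysis yields neurite count.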

Test [8] is described as follows: CCTE_Mundy_HCI_hNP1_Pro_ResponderAvgInten: CCTE's Proliferation Assay in human neuroprogenitor cells, Mundy Lab (AID 2284224; active = hit-call score of the fitted dose curve at least 0.9, where 1 is the maximum). An outline of the steps: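 Proliferation was scored as BrdU labelling intensity in human neural progenitors derived from WA09 embryonic cells, measured 26.25 hours after chemical dosing. Activity was fitted relative to DMSO.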
Test [9] can be described thus: UKN4_HCS_LUHMES_cell_viability: Viability Assessment in the University of Konstanz (UKN) Leist Lab Neurite Outgrowth Assay in human LUHMES cells (UKN4) (AID 2284232). An outline of the steps:
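Cells switched to differentiation medium at day 0, replated on day 2 in medium lacking cAMP and GDNF, and compound-treated once attached. Live staining began 23.5 h later, imaging followed at 24 h.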

Test [10] is described as follows: UKN2_HCS_IMR90_cell_viability: Viability Assessment in the University of Konstanz (UKN) Leist Lab Neural Crest Cell Migration Assay in human induced IMR90 Pluripotent Stem Cells (UKN2) (AID 2284233).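 Also: cells exposed to compound for 24 h after a 24 h migration phase.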 The essentials: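 After calcein-AM/Hoechst staining, viability is quantified by high-content fluorescence imaging, relative to DMSO, in iPSC (IMR90)-derived neural crest cells. Exposure lasts 24 h, starting after a 24 h migration period on PLO/laminin/fibronectin coating.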

Test [11] can be described thus: CCTE_Mundy_HCI_Cortical_NOG_NeuronCount: CCTE's Neurite Outgrowth Assay in rat cortical cells for Neuron Count, Mundy Lab (AID 2284236; active = hit-call score of the fitted dose curve at least 0.9, where 1 is the maximum;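 also: neurons counted by imaging betaIII-tubulin and Hoechst stained cortical cells; cells exposed to compound for about 48 hours before fixation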). An outline of the steps:
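Read-out: neuron number by high-content imaging of betaIII-tubulin (Alexa Fluor-488) and Hoechst-labelled rat primary cortical cells.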

A short description of test [12]: CCTE_Mundy_HCI_Cortical_NOG_BPCount: CCTE's Neurite Outgrowth Assay in rat cortical cells for Branch Point Count, Mundy Lab (AID 2284237).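 Also: branch points counted about two days after chemical exposure.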 An outline of the steps:
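Measured 50.33 h after dosing, this morphology endpoint uses rat primary cortical cultures labelled for betaIII-tubulin. Branch points are quantified by high-content imaging, with DMSO as negative control and baseline.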

Test [13] in a line: CCTE_Mundy_HCI_hNP1_Casp3_7: CCTE's Caspase-Glo 3/7 Assay in human neuroprogenitor cells for Apoptosis, Mundy Lab (AID 2284240). The essentials: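 Apoptosis is scored by activated caspase-3/7 luminescence in WA09-derived neural progenitor cells, measured 26.5 h after chemical dosing. Values represent gain of signal relative to DMSO vehicle.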
A short description of test [14]: CCTE_Mundy_HCI_hNP1_CellTiter: CCTE's Cell Titer-Glo 2 Assay in human neuroprogenitor cells for Viability, Mundy Lab (AID 2284241; active = hit-call score of the fitted dose curve at least 0.9, where 1 is the maximum). An outline of the steps: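 Human neural progenitor cells (hNP1, WA09-derived) were plated on poly-L-ornithine/laminin and grown 40 to 44 hours at 37 °C, 5% CO2 before chemical addition. Twenty-four hours later, ATP was measured by CellTiter-Glo luminescence; loss of signal versus DMSO indicates reduced viability.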
A general note: ATP-based viability assays read luminescence as a measure of living cells.

Test [15] in a line: CCTE_Mundy_HCI_Cortical_Synap_Neur_Matur_NeuronCount: CCTE's Synaptogenesis and Neurite Maturation Assay in rat cortical cells for Neuron Count, Mundy Lab (AID 2284242; active = hit-call score of the fitted dose curve at least 0.9, where 1 is the maximum;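 also: neuron number from Hoechst nuclei and MAP2 staining by high-content imaging; hits reduce neuron count versus DMSO baseline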). The essentials:
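Cortical cells from rat are plated, treated with AraC at DIV 5, and exposed to test chemicals with a media change at DIV 7. At DIV 12 they are fixed and immunostained (MAP2, synaptophysin), and imaged neuron counts are compared against DMSO controls.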

Experimental findings from PubChem BioAssay (EPA / NIEHS) are described below.

Molecules are shown by their SMILES. Records with an inconclusive call do not appear. The source made the active and inactive calls. The calls were made as follows, unless noted: active = hit-call score of the fitted dose curve at least 0.9, where 1 is the maximum; inactive = score below 0.9.

A word on the AC50: it is the midpoint of the concentration-response curve, whichever way the signal moves. Consider `CNCCC(Oc1ccc(C(F)(F)F)cc1)c1ccccc1` (stereo not given), for which the AC50 in test [1] was 6.03 µM (active); in test [2] it was 8.96 µM (active); in [3], 9.16 µM (active); in [4], 12.3 µM (active); in [5], 12.9 µM (active); in [6], 11 µM (active). Further, the AC50 in [7] was 11.6 µM (active); in [9], 18.6 µM (active); in [10], 24.8 µM (active); in [11], 16 µM (active); in test [12] it was 10.9 µM (active); in test [13], 12.7 µM (active). The AC50 in test [14] was 20.7 µM (active); in test [15], 5.97 µM (active). Further, in [8], the compound was called inactive.
